AMA1 RON2 block: AMA1-RON2 (P. falciparum) interaction inhibition; Potency, µM (highest dose often 58.2 µM), actives largely listed as inhibitors; actives 0.2% (n = 360,000); AID 720542; AlphaScreen AMA1-biotinylated RON2 peptide binding; also: nearly all actives have a fitted effect of over 45% in size
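AMA1 (3D7) with his tag at 25 nM final met compounds first, then biotinylated RON2 peptide at 25 nM; detection used donor plus acceptor beads, 10 µg/mL apiece, read by AlphaScreen after 30 min at room temperature.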
HCV inh: HCV inhibition | Potency, µM (top dose mostly 41.8 µM), hits mostly inhibitors | actives 3.4% (n = 340,000) | Huh7.5.1 HCVcc-Cre infection, luciferase reporter, 44 h | AID 651820
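Whole-lifecycle infectious HCVcc-Cre system; cells 1,000/well, compound then virus (~0.5 moi) added 4 h after plating, 44 h culture. Luciferase read 15 sec following 15 min substrate incubation, room temp.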
Pf growth 96h: P. falciparum growth inhibition at 96 hour, primary screen for plastid delayed-death inhibitors | P. falciparum luciferase reporter growth, 96 h | Potency, µM (series often up to 28.7 µM), most hits filed as inhibitors | actives 6.9% (n = 320,000)
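Plates of compound plus infected erythrocytes (2% hematocrit, 0.05% parasitemia final) incubate 96 hours, 37 C, 5% CO2. Detection reagent added; reduced luminescence from the parasites' luciferase reporter flags inhibition.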
Pf growth 48h: P. falciparum growth inhibition at 48 hours (one generation); P. falciparum luciferase growth in erythrocytes, 48 h; Potency, µM (top dose mostly 28.7 µM), actives largely listed as inhibitors; actives 5.9% (n = 310,000); AID 504832
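Compounds are pin-transferred into medium, infected erythrocytes (2% hematocrit, 0.1% parasitemia final) are added, and plates sit one parasite generation at 37 C in 5% CO2. Detection reagent is then added and luminescence measured.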
Large screens that a line does not name were inactive; ! = repeats disagree. Sampled rows, rich in hits. Any-hit rate of the full collection: about 11%. Calls follow the shape of the dose curve; as a rule, active = well fitted curve in the direction sought with a large enough effect; inconclusive = small, poorly fitted or top-dose-only effect, or another doubt; inactive = no such curve, though single readings can be large; an effect the other way counts as inactive or inconclusive.

CC(C)c1cc(C(=O)Nc2cc(Cl)ccc2O)no1	HCV inh 10µM, Pf growth 96h inconclusive, Pf growth 48h inconclusive
CCCSc1ccc([C@@H]2[C@@H]3C(=O)N(CC)C(=O)[C@@H]3[C@]3(C(=O)OC)CCCCN23)cc1OC	none (no result: Pf growth 96h, Pf growth 48h)
CCSc1ncc(/C=N/Nc2ccccc2)n1C	HCV inh inconclusive, Pf growth 96h 2.62µM, Pf growth 48h 5.22µM
Cc1c(CCC(=O)NCCCCCC(=O)O)c(=O)oc2cc3occ(-c4ccccc4)c3cc12	none
CC1CCC(C(C)C)C(OC(=O)Cn2c(-c3ccccc3)[n+](C)c3ccccc32)C1 (stereo not given)	HCV inh inconclusive, Pf growth 48h 0.47µM
COc1c(/C=N/Nc2ccc(C(=O)O)cc2)c(CCN(C)C(C)=O)cc2c1OCO2	none
COc1cc2sc(C)nc2c2ccccc12	HCV inh 10µM, Pf growth 96h inconclusive
CCN(CC(=O)NCc1ccncc1)S(=O)(=O)c1ccccc1	none
CN(C)CCN(Cc1ccc(Cl)cc1)c1ccccn1	HCV inh inconclusive, Pf growth 96h inconclusive, Pf growth 48h inconclusive
COc1ccc(-n2cc(CNC(C)c3ccncn3)c(-c3cccc(F)c3)n2)cc1 (stereo not given)	Pf growth 96h inconclusive
COc1ccc(-c2csc(N(Cc3ccco3)C(=O)c3cccs3)n2)cc1	HCV inh inconclusive, Pf growth 96h 6.6µM, Pf growth 48h inconclusive
CCCS(=O)(=O)N1CCc2ccc(NC(=O)C3CCCO3)cc2C1 (stereo not given)	Pf growth 48h inconclusive
CNCCCC1Sc2ccccc2Oc2ccccc21 (stereo not given)	HCV inh inconclusive, Pf growth 96h 9.3µM, Pf growth 48h inconclusive
CCOC(=O)c1ccc(N2C(=O)c3n[nH]c(C)c3C2c2ccc(OC)c(OC)c2)cc1 (stereo not given)	Pf growth 96h 9.28µM, Pf growth 48h inconclusive
Cc1cccc(OCCCn2ccnc2)c1	Pf growth 48h 9.3µM
Cn1cnc(C(=O)N2CCc3ccccc3C2)c1C(=O)N1CCc2ccccc2C1	none (no result: Pf growth 96h, Pf growth 48h)
N#CC1=C(N)N2C(=C(C#N)C13CCCCC3)SC1CCCCC12O (stereo not given)	HCV inh inconclusive, Pf growth 96h inconclusive, Pf growth 48h inconclusive
Cc1ncc(CN2CCCC(C(=O)Nc3ccc(-c4cccc(F)c4)cc3)C2)n1C (stereo not given)	HCV inh 3.5µM, Pf growth 48h 15µM
COc1ccccc1N1CCN(C(=O)c2cc(-c3ccc(F)cc3)[nH]c2C)CC1	HCV inh inconclusive, Pf growth 48h 13.1µM
COc1ccccc1C(=O)NNC(=O)c1csc(N2CCOCC2)n1	Pf growth 48h inconclusive
COCC(=O)N(Cc1cc2ccc(C)c(C)c2n2nnnc12)C1CCCC1	HCV inh inconclusive, Pf growth 96h inconclusive
CC(C)[n+]1ccn(C2=C([O-])c3ccccc3C(=O)/C2=N\S(=O)(=O)c2ccccc2)c1	HCV inh inconclusive, Pf growth 96h inconclusive, Pf growth 48h 6.6µM
CCN(CC)CCCNC(=O)C1c2ccccc2Oc2ccccc21	none
COCCNc1c2c(nc3ccccc13)CCC2	HCV inh inconclusive, Pf growth 96h 9.3µM, Pf growth 48h inconclusive
O=C(CC1COc2ccccc2O1)NCc1ccccc1 (stereo not given)	none (no result: Pf growth 96h)
NC(N)=N/N=C/c1c(Cl)cccc1Cl	Pf growth 96h 3.7µM!, Pf growth 48h 13.5µM
Cc1ccc(NC(=O)C2CCN(S(=O)(=O)c3ccc4c(c3)NC(=O)C(C)S4)CC2)cc1Cl (stereo not given)	HCV inh inconclusive, Pf growth 96h inconclusive, Pf growth 48h 13.1µM
CCCSc1ccc([C@@H]2[C@H]3C(=O)N(CC)C(=O)[C@H]3[C@]3(C(=O)OC)CCCCN23)cc1	Pf growth 96h 7.4µM, Pf growth 48h 13µM
COc1ccc(N=C2S/C(=C\c3cccs3)C(=O)N2CC(C)C)cc1	Pf growth 96h 3.7µM, Pf growth 48h inconclusive
Cc1onc(-c2ccccc2Cl)c1C(=O)O/N=C(\N)c1ccc([N+](=O)[O-])o1	HCV inh inconclusive, Pf growth 96h 14.7µM, Pf growth 48h 3.7µM
Cc1cccn2c(=O)c(/C=C(\C#N)C(N)=O)c(Oc3ccccc3)nc12	Pf growth 48h inconclusive
Cc1ccc(CN2C(=O)c3ccccc3Sc3ccc(C(=O)NCCCN4CCOCC4)cc32)cc1	Pf growth 48h 12µM
N#Cc1csc(CCNC(=O)c2ccccc2)n1	none (no result: HCV inh, Pf growth 96h, Pf growth 48h)
Cc1cc(NC(=O)c2sccc2C)n(-c2nc3ccccc3[nH]2)n1	HCV inh 11µM, Pf growth 96h inconclusive, Pf growth 48h inconclusive
Oc1ccc(N2CCN(C(=S)NCCc3ccccc3)CC2)cc1	HCV inh inconclusive, Pf growth 48h inconclusive
COCCOc1ccc(C(F)(F)F)cc1NC(=O)CN1C(=O)NC2(CCc3ccccc32)C1=O (stereo not given)	HCV inh inconclusive, Pf growth 96h inconclusive, Pf growth 48h inconclusive
COc1ccc(-c2n(-c3ccccn3)c3ccccc3[n+]2-c2ccccn2)cc1	Pf growth 96h 4.15µM, Pf growth 48h 10.4µM
COc1ccc(C(=O)OCC(=O)NC2CCCCCC2)c(OC)c1	none
CNC(=S)NCCc1cc2c(OC)ccc(OC)c2[nH]c1=O	none
O=C(O)CCC1OC(=O)C(O)=C1c1ccccc1 (stereo not given)	Pf growth 96h inconclusive
CCCC[n+]1ccn(C2=C([O-])c3ccccc3C(=O)/C2=N\S(=O)(=O)c2ccccc2)c1	HCV inh 11µM, Pf growth 96h 8.3µM, Pf growth 48h 1.9µM
CN(C(=O)Cn1nnc(-c2cccnc2)n1)C1CCCCC1	none
Cc1ccc(S(=O)(=O)N2Cc3ccccc3CC2C(=O)NC(C)(C)C)cc1 (stereo not given)	Pf growth 96h 12µM
CCCc1cc(C(=O)Nc2cc(Br)ccc2O)no1	Pf growth 48h 5.2µM
O=C(O)c1ccccc1OC(C(=O)Nc1cc(Cl)cc(Cl)c1)c1ccccc1 (stereo not given)	Pf growth 96h inconclusive, Pf growth 48h 11.7µM
COc1cc(/C=N/N=C2\CC3CCC2(C)C3(C)C)ccc1O (stereo not given)	Pf growth 96h inconclusive
S=C1NCCc2ccccc2C1c1ccccc1Cl (stereo not given)	Pf growth 96h inconclusive, Pf growth 48h 13.1µM
CCCCC(CCc1ccccn1)C(=O)c1ccccc1 (stereo not given)	none (no result: Pf growth 96h, Pf growth 48h)
